From PubChem BioAssay (EPA / NIEHS)
More than one record can exist for a structure, and the calls need not agree. Calls of active or inactive are those of the source. The calls were made as follows: active = hit-call score of the fitted dose curve at least 0.9, where 1 is the maximum; inactive = score below 0.9.

read-out: Cytochrome P450 3A7 (Homo sapiens) (UniProt P24462); assay: LTEA_HepaRG_CYP3A7: Life Technologies and Expression Analysis (LTEA) Assay for CYP3A7 using HepaRG (AID 2283492); settings: mRNA level, 48 h; actives raise or lower the signal
Description: LTEA_HepaRG is a cell based, multiplexed-readout assay that uses HepaRG, a human liver cell line, with measurements taken at 48 hours after chemical dosing on a 96-well plate.LTEA_HepaRG_CYP3A7 is one of 102 assay component(s) measured in the LTEA HepaRG cell culture assay. It is a marker of NR mediated metabolism/Undifferentiated hepatocyte.Data from the assay component LTEA_HepaRG_CYP3A7 was analyzed into 1 endpoint. This assay endpoint, LTEA_HepaRG_CYP3A7, was analyzed with bidirectional fitting relative to DMSO as the negative control and baseline of activity. Using a type of inducible reporter, measures of mRNA induction for gain or loss-of-signal activity can be used to understand regulation of transcription factor activity. To generalize the intended target to other relatable targets, this assay endpoint is annotated to the cyp intended target family, where the subfamily is xenobiotic metabolism.
A total of 1060 chemcials from the ToxCast library were tested in eight-point concentration-response experiments. Cell culture and cytotoxicity assays were conducted at Thermo Fisher Scientific's Custom Services facility (Madison, WI). A single lot of human HepaRG cells (Thermo Fisher Scientific, Frederick, MD) was used for the cell culture experiments. 96-well format collagen type I coated plates of human HepaRG cells were prepared using established methods. Briefly, cryopreserved HepaRG cells were thawed, plated at a density of approximately 100,000 cells/well in HepaRG Thaw, Plate, and General Purpose media (HPRG770, Thermo Fisher Scientific), and incubated for 48 hours. 0.5% DMSO was selected as vehicle control to balance the requisite need of DMSO in HepaRG cultures to maintain differentiation (for example, baseline metabolism, proportions of hepatocytes vs. cholangiocytes), while enabling further hepatic receptor pathway activation (for example, PXR and CAR) in response to chemical exposure. 48 hours after plating, the culture medium was replaced with HepaRG Serum-Free Incudtion Media. Cells were exposed to each test chemical in duplicate and maintained in CO2 incubators for another 48 hours. Chemical plates were thawed to room temperature and 200x concentrations of treatment groups were prepared. 8-point conentration-reponse curves were made with the highest exposure at 100 uM, followed by half-log dilutions, all in 0.5% DMSO. Each test plate contained variouse controls, induction positive controls (1mM phenobarbital), cytotoxicity positive controls ([…] aflatoxin B1), vehicle controls (0.5% DMSO), and total lysis controls (0.5% DMSO). Cell morphology images were taken using an Essen IncuCyte FLR automated microscope, with six 96-well plates imaged in about 24 minutes. Images were captured and exported and JPEG files. Spent culture media was transfered to black-well plates for the LDH assay, and remaining media was sorted at -80 C for later use. Cells were treated with RLT buffer and frozen until shipped for gene expression analysis. Total RNA was isolated from the cell suspension in 75 uL of Buffer RLT (Qiagen, Germantown, MD 20874) by Quintiles/Expression Analysis (Durham, NC) using a custom isolation procedure. Total RNA from each plate well was transferred to a preamplification plate. Fluidigm's 96.96 Dynamic ArrayTM (Fluidigm, Amsterdam, the Netherlands) technology was used for gene expression analyses by quantitative reverse transcription polymerase chain reaction (qRT-PCR, performed by Quintiles/Expression Analysis, Durham, NC)89. Standard TaqManTM Assays (Applied Biosystems/ThermoFisher Scientific, Foster City, CA) were used to assess the expression of 93 genes selected based on their selectivity and sensitivity to important hepatic receptors known to be modulated by environmental chemicals; importance in human hepatocyte functionality; and hepatotoxicity. […]

Cytochrome P450 3A7 (Homo sapiens), sequence (P24462 whole entry, looked up): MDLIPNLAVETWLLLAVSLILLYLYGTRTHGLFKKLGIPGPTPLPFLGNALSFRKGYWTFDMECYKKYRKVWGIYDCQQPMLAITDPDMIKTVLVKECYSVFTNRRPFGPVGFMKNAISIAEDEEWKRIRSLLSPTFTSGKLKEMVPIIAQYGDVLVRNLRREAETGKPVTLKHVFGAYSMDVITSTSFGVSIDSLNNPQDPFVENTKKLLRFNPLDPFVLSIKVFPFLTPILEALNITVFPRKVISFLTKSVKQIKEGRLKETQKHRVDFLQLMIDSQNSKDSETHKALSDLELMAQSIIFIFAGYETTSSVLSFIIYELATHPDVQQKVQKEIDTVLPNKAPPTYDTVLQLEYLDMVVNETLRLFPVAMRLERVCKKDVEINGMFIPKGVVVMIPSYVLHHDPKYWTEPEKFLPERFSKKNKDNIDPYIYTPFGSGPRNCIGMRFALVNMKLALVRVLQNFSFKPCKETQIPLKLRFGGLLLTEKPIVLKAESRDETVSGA

| SMILES | AC50 | outcome |
| --- | --- | --- |
| N#CC(CCc1ccc(Cl)cc1)(Cn1cncn1)c1ccccc1 (stereo not given) | 11.7 µM (active) |  |
| CCCN(CCC)c1c([N+](=O)[O-])cc(S(N)(=O)=O)cc1[N+](=O)[O-] | 6.08 µM (active) | inactive |
| COC(=O)c1ccccc1C(=O)OC |  | inactive |
| CO/C=C(/C(=O)OC)c1ccccc1Oc1cc(Oc2ccccc2C#N)ncn1 |  | inactive |
| O=C(O)c1nc(Cl)ccc1Cl |  | inactive |
| COc1cnc(OC)n2nc(NS(=O)(=O)c3c(OCC(F)F)cccc3C(F)(F)F)nc12 |  | inactive |
| CCOP(=S)(OCC)SCn1c(=O)oc2cc(Cl)ccc21 |  | inactive |
| CCCCC(CC)COC(=O)c1ccccc1C(=O)OCC(CC)CCCC (stereo not given) |  | inactive |
| CC1COC(Cn2cncn2)(c2ccc(Oc3ccc(Cl)cc3)cc2Cl)O1 (stereo not given) |  | inactive |
| COP(=S)(OC)Oc1nc(Cl)c(Cl)cc1Cl |  | inactive |
| Cc1ccc(-c2c(Cl)nc(C#N)n2S(=O)(=O)N(C)C)cc1 | 83.5 µM (active) |  |
| CCCCNC(=O)OCC#CI | 50 µM (active) |  |
| COC(=O)C=C(C)OP(=O)(OC)OC |  | inactive |
| CON(C)C(=O)Nc1ccc(Cl)c(Cl)c1 |  | inactive |
| CC(C)C1(C)N=C(c2nc3ccccc3cc2C(=O)O)NC1=O (stereo not given) |  | inactive |
| CC(C)(C)c1ccc(CSc2cnn(C(C)(C)C)c(=O)c2Cl)cc1 | 1.05 µM (active) |  |
| O=C(Nc1ccccc1)Nc1ccnc(Cl)c1 |  | inactive |
| CCOc1cc(Oc2ccc(C(F)(F)F)cc2Cl)ccc1[N+](=O)[O-] | 75.8 µM (active) |  |
| COC(=O)C(C)Oc1ccc(Oc2ccc(Cl)cc2Cl)cc1 (stereo not given) | 27.3 µM (active) |  |
| CCCCOC(=O)c1ccccc1C(=O)OCCCC |  | inactive |

| SMILES | AC50 | outcome |
| --- | --- | --- |
| CCCCNC(=O)n1c(NC(=O)OC)nc2ccccc21 |  | inactive |
| Oc1ccccc1-c1ccccc1 |  | inactive |
| CC(Oc1ccc(Cl)cc1Cl)C(=O)O (stereo not given) |  | inactive |
| CCCC1COC(Cn2cncn2)(c2ccc(Cl)cc2Cl)O1 (stereo not given) | 29.5 µM (active) |  |
| CC(C)Oc1cc(-n2nc(C(C)(C)C)oc2=O)c(Cl)cc1Cl |  | inactive |
| CNC(=O)ON=CC(C)(C)SC |  | inactive |
| N#Cc1cc(Br)c(O)c(Br)c1 | 11.3 µM (active) |  |
| CNC(=S)S |  | inactive |
| C#CCOS(=O)OC1CCCCC1Oc1ccc(C(C)(C)C)cc1 (stereo not given) | 29.5 µM (active) |  |
| CCOC(=O)C(Cl)Cc1cc(-n2nc(C)n(C(F)F)c2=O)c(F)cc1Cl (stereo not given) | 34.3 µM (active) |  |
| Fc1ccc(Oc2ccnc3cc(Cl)cc(Cl)c23)cc1 | 79.4 µM (active) |  |
| CC1=C(C(=O)Nc2ccccc2)SCCO1 |  | inactive |
| Cc1c(F)c(F)c(COC(=O)C2C(/C=C(\Cl)C(F)(F)F)C2(C)C)c(F)c1F (stereo not given) |  | inactive |
| CCNc1nc(Cl)nc(NCC)n1 |  | inactive |
| C=CCC1=C(C)C(OC(=O)C2C(C=C(C)C)C2(C)C)CC1=O (stereo not given) |  | inactive |
| CS/C(C)=N/OC(=O)N(C)SN(C)C(=O)O/N=C(\C)SC |  | inactive |
| CCc1nn(C)c(C(=O)NCc2ccc(C(C)(C)C)cc2)c1Cl | 0.35 µM (active) |  |
| COc1nc(NC(C)C)nc(NC(C)C)n1 |  | inactive |
| Cc1cc(Cl)ccc1OCC(=O)O | 18.8 µM (active) |  |
